The values that follow come from PubChem BioAssay.

Each structure is given as a SMILES string. Active and inactive are the calls of the source.

Experiment [1] deals with PRMT1 (protein arginine N-methyltransferase 1). Briefly: PRMT1 binders on small-molecule microarrays, primary screen, biochemical, small-molecule microarray, 635 nm fluorescence (AID 1088).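 Further: binding of Prmt1 protein to compounds spotted on small-molecule microarray slides.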 The conditions noted are these: small-molecule microarray binding, higher = more signal.
Experiment [2] in a line: yeast growth modulation, basal conditions, primary screen, YJM789 clinical isolate, OD600, 24 h (AID 1089).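 Further: growth of clinical yeast isolate S. cerevisiae YJM 789 seeded 1000 cells per well; test concentration not given here.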 The settings on record: S. cerevisiae YJM789 growth, higher = more signal, called active from +8 up or from −8 down.
The nature of experiment [3]: fission yeast growth modulation, primary screen, strain 972, OD600, 24 h, no modulator (AID 1090).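 Further: basal condition with compound alone and no growth modifier present; test concentration not given here.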 The settings on record: S. pombe 972 growth, higher = more signal, called active from +8 up or from −8 down.
The nature of experiment [4]: S. cerevisiae growth modulation with rapamycin, primary screen, strain BY4716, OD600, 96 h (AID 1091). Further: test concentration not given here. The settings on record: higher = more signal, called active from +8 up or from −8 down.
The target in experiment [5] is Torsin-1A-interacting protein 2 (Homo sapiens) (UniProt Q8NFQ8). The experiment can be described thus: LULL1 binders on small-molecule microarray, primary screen, cell lysate, human LULL1 lysate, 635/667 nm fluorescence (AID 1092).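 Further: probe is lysate of COS7 cells overexpressing human LULL1; score merges per-feature 667 nm fluorescence with signal-to-noise.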 The settings on record: hLULL1 lysate binding, 635 nm fluorescence, higher = more signal.
Torsin-1A-interacting protein 2 (Homo sapiens), sequence (Q8NFQ8 whole entry, looked up): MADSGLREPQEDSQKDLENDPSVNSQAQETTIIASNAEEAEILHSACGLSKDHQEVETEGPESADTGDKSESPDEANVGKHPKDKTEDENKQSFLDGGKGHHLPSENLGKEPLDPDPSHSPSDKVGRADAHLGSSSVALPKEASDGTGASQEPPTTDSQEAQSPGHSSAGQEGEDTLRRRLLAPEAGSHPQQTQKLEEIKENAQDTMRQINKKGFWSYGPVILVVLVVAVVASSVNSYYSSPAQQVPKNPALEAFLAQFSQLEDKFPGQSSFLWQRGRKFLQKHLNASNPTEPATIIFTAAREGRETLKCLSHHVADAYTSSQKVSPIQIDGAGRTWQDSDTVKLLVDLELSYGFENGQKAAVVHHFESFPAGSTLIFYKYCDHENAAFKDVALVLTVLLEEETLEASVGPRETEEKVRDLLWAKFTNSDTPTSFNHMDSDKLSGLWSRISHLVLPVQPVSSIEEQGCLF
A short description of experiment [6]: E. coli growth modulation, two-sided OD650, primary screen, E. coli filamentation project, strain DRC41, 24 h (AID 1093).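 Further: MC1000 strain lacking acrAB efflux and sulA so SOS filamentation is blocked; test concentration not given here.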 The conditions noted are these: OD650, 24 h, higher = more signal, called active from +8 up or from −8 down.
Experiment [7] can be described thus: small-molecule microarray binders of probe aLefty2, primary screen, biochemical, biotinylated probe, 635/667 nm fluorescence (AID 1094).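 Further: score merges spot fluorescence near 667 nm with spot signal-to-noise ratio.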 The settings on record: higher = more signal.
The subject of experiment [8] is Noggin (protein binding on small-molecule microarray). Briefly: Noggin binders on small-molecule microarray, primary screen, biochemical, 635/667 nm fluorescence (AID 1095).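 Further: score merges 667 nm feature fluorescence with signal to noise over triplicate slides.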 The settings on record: 635 nm fluorescence, higher = more signal.
For experiment [9], the target named is Neurogenic locus notch homolog protein 3 (Homo sapiens) (UniProt Q9UM47). Briefly: NOTCH3 binders on small-molecule microarray, primary screen, biochemical, 635/667 nm fluorescence (AID 1096). The conditions noted are these: NOTCH3 binding, 635 nm fluorescence, higher = more signal.
Neurogenic locus notch homolog protein 3 (Homo sapiens), sequence (Q9UM47 whole entry, looked up): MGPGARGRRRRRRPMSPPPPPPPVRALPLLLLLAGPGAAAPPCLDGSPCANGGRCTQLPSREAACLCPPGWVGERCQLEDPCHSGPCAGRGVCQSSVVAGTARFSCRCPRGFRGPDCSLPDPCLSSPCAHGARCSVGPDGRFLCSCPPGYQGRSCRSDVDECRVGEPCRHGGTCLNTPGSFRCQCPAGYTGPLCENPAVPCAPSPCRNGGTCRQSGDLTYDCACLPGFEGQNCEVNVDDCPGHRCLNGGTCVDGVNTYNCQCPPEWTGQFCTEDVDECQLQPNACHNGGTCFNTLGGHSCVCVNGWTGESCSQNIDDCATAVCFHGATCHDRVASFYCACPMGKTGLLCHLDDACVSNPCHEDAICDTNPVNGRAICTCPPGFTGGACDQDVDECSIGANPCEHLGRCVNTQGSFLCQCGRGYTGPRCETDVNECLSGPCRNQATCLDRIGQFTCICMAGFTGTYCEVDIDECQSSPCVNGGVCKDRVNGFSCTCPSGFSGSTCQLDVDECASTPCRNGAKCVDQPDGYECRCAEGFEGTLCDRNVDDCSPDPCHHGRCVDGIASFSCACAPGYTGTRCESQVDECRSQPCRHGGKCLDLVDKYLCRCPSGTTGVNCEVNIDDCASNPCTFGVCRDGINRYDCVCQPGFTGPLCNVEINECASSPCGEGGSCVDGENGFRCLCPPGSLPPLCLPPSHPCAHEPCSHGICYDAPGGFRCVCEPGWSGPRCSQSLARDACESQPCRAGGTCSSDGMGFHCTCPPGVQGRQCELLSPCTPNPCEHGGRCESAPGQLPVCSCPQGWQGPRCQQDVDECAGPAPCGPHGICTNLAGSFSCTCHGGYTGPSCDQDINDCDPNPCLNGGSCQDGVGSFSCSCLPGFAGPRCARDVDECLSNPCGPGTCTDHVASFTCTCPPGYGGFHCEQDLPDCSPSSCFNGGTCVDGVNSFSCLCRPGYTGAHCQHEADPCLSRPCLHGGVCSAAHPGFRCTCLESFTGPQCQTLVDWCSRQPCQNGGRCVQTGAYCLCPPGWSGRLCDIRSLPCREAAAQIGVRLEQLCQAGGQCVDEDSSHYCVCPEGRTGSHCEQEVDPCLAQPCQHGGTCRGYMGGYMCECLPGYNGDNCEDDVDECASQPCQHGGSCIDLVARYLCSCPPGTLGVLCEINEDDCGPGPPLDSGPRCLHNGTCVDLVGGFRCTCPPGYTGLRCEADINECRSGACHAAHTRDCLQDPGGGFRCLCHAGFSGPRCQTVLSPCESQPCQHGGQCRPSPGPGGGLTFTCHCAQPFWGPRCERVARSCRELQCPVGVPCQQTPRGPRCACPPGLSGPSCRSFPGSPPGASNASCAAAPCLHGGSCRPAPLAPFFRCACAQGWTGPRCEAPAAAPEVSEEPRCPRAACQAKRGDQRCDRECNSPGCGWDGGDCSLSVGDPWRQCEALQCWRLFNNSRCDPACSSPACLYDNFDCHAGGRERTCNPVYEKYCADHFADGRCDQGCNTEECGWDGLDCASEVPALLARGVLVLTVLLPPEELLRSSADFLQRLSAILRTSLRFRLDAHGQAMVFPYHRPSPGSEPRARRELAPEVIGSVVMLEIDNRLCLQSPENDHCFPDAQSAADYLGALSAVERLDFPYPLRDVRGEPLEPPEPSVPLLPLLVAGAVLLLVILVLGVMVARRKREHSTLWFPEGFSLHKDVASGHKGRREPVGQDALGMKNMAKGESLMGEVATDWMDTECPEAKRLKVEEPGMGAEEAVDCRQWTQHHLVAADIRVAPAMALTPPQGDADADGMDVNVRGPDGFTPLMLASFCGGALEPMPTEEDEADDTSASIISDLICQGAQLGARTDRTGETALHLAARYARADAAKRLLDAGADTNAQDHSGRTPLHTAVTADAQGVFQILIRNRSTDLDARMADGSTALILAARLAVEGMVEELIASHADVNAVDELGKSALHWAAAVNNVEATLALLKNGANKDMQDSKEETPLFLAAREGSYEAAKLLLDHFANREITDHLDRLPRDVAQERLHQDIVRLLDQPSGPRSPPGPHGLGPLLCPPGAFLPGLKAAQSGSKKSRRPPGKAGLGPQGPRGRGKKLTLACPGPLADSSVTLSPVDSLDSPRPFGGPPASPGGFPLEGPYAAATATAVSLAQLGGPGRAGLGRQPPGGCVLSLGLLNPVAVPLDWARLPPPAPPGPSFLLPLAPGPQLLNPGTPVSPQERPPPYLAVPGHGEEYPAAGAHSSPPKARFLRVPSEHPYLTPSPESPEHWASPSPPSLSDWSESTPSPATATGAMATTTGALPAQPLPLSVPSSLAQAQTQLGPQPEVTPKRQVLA
Experiment [10] in a line: small-molecule microarray binders of probe aEGFR, primary screen, biochemical, biotinylated probe, 635/667 nm fluorescence (AID 1097).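 Further: probe is a biotinylated anti-EGFR antibody binding compounds printed on slides; score combines fluorescence near 667 nm and signal to noise of each spot.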 The conditions noted are these: higher = more signal.

In the case of `C=CCNC(=O)[C@@H]1[C@H]2C(=O)O[C@H](c3ccccc3)[C@H](c3ccccc3)N2[C@H](c2ccc(O)cc2)[C@@]12C(=O)N(C(=O)OCCOC)c1ccc(C#CCC(C(=O)OC)C(=O)OC)cc12`, the composite z-score was 1.5 in [1]; 2.11 in [5]; -0.156 in experiment [7]; 1.03 in [8]; 0.959 in experiment [9]; -0.027 in experiment [10]. For the same molecule, the z-score is 1.03 (inactive) in experiment [2], 0.405 (inactive) in experiment [3], 0.624 (inactive) in experiment [4] and 1.19 (inactive) in experiment [6].

For the molecule `O=C(N1CCOCC1)[C@]1(CCS(=O)(=O)c2ccccc2)N=C(c2ccc(OCCCO)cc2)O[C@@H]1c1ccccc1`, the composite z-score in [1] turned out to be 1.45; in [5] it was 3.26; in experiment [7] it was 0.227; in [8], 0.0673; in experiment [9], 1.08; in experiment [10] it was 0.0727. Further, the z-score in [2] is 0.825 (inactive); in experiment [3], 0.778 (inactive); in [4] it was 2.98 (inactive); in experiment [6], 1.14 (inactive).

Consider `O=C1C2C=CC(C(O)c3ccccn3)N(Nc3ccc([N+](=O)[O-])cc3)C2C(=O)N1c1ccccc1` (stereo not given), for which the composite z-score in [1] is 0.379; in experiment [5], 1.12; in experiment [7] it was -0.248; in experiment [8], -0.493; in experiment [9], 0.772; in [10], -0.047. Besides, the z-score in [2] is -0.931 (inactive); in experiment [3], 0.587 (inactive); in [4], -0.622 (inactive); in experiment [6] it was -1.36 (inactive).

On to `COC(=O)[C@@]1(Cc2ccc(F)cc2)[C@H]2c3cc(C(=O)N(C)C)n(Cc4cccc5ccccc45)c3C[C@H]2CN1C(=O)c1ccccc1`, for which the composite z-score in experiment [1] is -0.72; in experiment [5], 4.03; in experiment [7], 0.323; in [8], -0.192; in experiment [9], -0.0287; in experiment [10], 0.0776. In addition, the z-score in experiment [2] is 1.43 (inactive); in experiment [3] it was 1.54 (inactive); in experiment [4], 2.69 (inactive); in [6], -1.15 (inactive).

For the molecule `[N-]=[N+]=NCc1ccccc1[C@H]1OC(c2ccc(OCCCO)cc2)=N[C@@]1(CCS(=O)(=O)c1ccccc1)C(=O)O`, the composite z-score was 0.0361 in [1]; 3.11 in [5]; 0.021 in experiment [7]; -0.482 in experiment [8]; 0.253 in experiment [9]; -0.067 in experiment [10]. Also, the z-score in experiment [2] was -0.791 (inactive); in experiment [3] it was -0.155 (inactive); in experiment [4], -0.814 (inactive); in experiment [6], 0.32 (inactive).

For the molecule `C=C[C@H](OC)[C@@H](O)c1ccc(OC)c(O)c1`, the composite z-score is -1.84 in experiment [1]; -0.456 in experiment [5]; -0.0783 in experiment [7]; -0.81 in experiment [8]; -0.436 in [9]; -0.258 in experiment [10]. In addition, the z-score in experiment [2] was 0.0615 (inactive); in experiment [3], 0.242 (inactive); in experiment [4] it was -0.0251 (inactive); in experiment [6] it was -0.0822 (inactive).

On to `C[C@@]1([C@@H](NS(=O)(=O)c2cccc3cccnc23)c2ccc(-c3ccccc3)cc2)C[C@H]1C1CCCCC1`, for which the composite z-score in [1] is 0.79; in experiment [5], 2.47; in [7] it was 0.134; in experiment [8] it was -0.0642; in [9], 0.818; in experiment [10], -0.0316. The z-score is 0.523 (inactive) in [2], 0.381 (inactive) in [3], 1.41 (inactive) in experiment [4] and -1.89 (inactive) in [6].

For the molecule `COCCOC(=O)N1C(=O)[C@@]2(c3cc(C#CCNC(N)=O)ccc31)[C@H](c1ccc(O)cc1)N1[C@H](c3ccccc3)[C@H](c3ccccc3)OC(=O)[C@H]1[C@@H]2C(=O)N1CCc2cc(OC)c(OC)cc2C1`, the composite z-score is 1.29 in [1]; 1.47 in [5]; -0.0475 in experiment [7]; 0.978 in [8]; 0.636 in experiment [9]; -0.0967 in experiment [10]. Besides, the z-score in experiment [2] is 1.05 (inactive); in experiment [3] it was 0.123 (inactive); in [4] it was 1.84 (inactive); in experiment [6], -0.732 (inactive).

In the case of `C=CCC(OC(C)=O)[C@@H]1[C@@H](N(Cc2ccc(-c3ccccc3)cc2)C(=O)Cc2ccc(OC)cc2)c2cc(OCCCO)ccc2N1C(=O)Cc1ccc(OC)cc1` (stereo not given in full), the composite z-score was 0.622 in experiment [1]; 0.436 in [5]; 0.0717 in [7]; -0.19 in experiment [8]; -0.209 in experiment [9]; 0.0101 in experiment [10]. Also, the z-score in experiment [2] is -0.0563 (inactive); in experiment [3], 0.68 (inactive); in experiment [4], -0.753 (inactive); in [6], -0.553 (inactive).

Take `O=C1NC(=O)C2C1C=CC(C(O)C(c1ccccc1)c1ccccc1)N2Nc1ccccn1` (stereo not given): the composite z-score was 0.72 in [1]; 1.27 in experiment [5]; 0.673 in experiment [7]; -0.0976 in experiment [8]; 0.0943 in [9]; 0.389 in [10]. Moreover, the z-score in experiment [2] is 0.583 (inactive); in experiment [3], 1.44 (inactive); in experiment [4] it was -0.968 (inactive); in [6], -0.519 (inactive).

`O=C1N(Cc2ccccc2)Cc2ccccc2C[C@@]12COC(c1ccc(OCCCO)cc1)=N2`: the composite z-score was 1.38 in experiment [1]; 1.79 in [5]; 0.363 in experiment [7]; 0.0489 in experiment [8]; 0.117 in [9]; -0.0315 in [10]. The z-score in experiment [2] was 1.92 (inactive); in experiment [3], -1.05 (inactive); in experiment [4], 6.73 (inactive); in experiment [6], 0.615 (inactive).

As to `[N-]=[N+]=Nc1ccccc1C[C@]1(C(=O)N2CCCCC2)N=C(c2ccc(OCCCO)cc2)O[C@H]1c1ccccc1`, the composite z-score was found to be 1.33 in experiment [1]; 2.74 in experiment [5]; 0.131 in experiment [7]; 0.595 in experiment [8]; 1.1 in [9]; 0.279 in experiment [10]. In addition, the z-score in [2] was -0.44 (inactive); in experiment [3], -9.22 (active); in [4], 0.926 (inactive); in experiment [6], 1 (inactive).

Take `C=C(C(=O)CC[C@H](OC(=O)c1ccccc1-c1ccccc1C(=O)O)c1ccc(OCCO)cc1)C(C)C`: the composite z-score is 1.51 in [1]; 3.04 in experiment [5]; -0.135 in [7]; 0.779 in experiment [8]; 0.241 in experiment [9]; 0.0675 in experiment [10]. Also, the z-score was -1.2 (inactive) in experiment [2], -0.788 (inactive) in [3], -1.28 (inactive) in experiment [4] and 0.438 (inactive) in [6].

Regarding `COc1c(C)cc(-c2nc(-c3ccccc3)c3c(c2C)CO[Si]3(C(C)C)C(C)C)cc1C`, the composite z-score was 0.114 in experiment [1]; 0.254 in experiment [5]; 0.074 in experiment [7]; 0.323 in [8]; 0.566 in [9]; -0.0068 in experiment [10]. The z-score in experiment [2] was 0.687 (inactive); in experiment [3] it was 0.104 (inactive); in experiment [4], -0.191 (inactive); in [6] it was -1.59 (inactive).

`COCCOC(=O)N1C(=O)[C@@]2(c3cc(C#CCC(C(=O)OC)C(=O)OC)ccc31)[C@H](C(=O)N1CCc3cc(OC)c(OC)cc3C1)[C@H]1C(=O)O[C@H](c3ccccc3)[C@H](c3ccccc3)N1[C@@H]2c1ccccc1OCCO`: the composite z-score in experiment [1] was 1.53; in experiment [5] it was 2.34; in experiment [7], -0.0754; in [8] it was 1.76; in experiment [9], 1.01; in experiment [10], 0.0209. The z-score in [2] is 1.32 (inactive); in experiment [3] it was 1.02 (inactive); in experiment [4], 4.36 (inactive); in experiment [6] it was 1.09 (inactive).
